Several values for one entry are separate records, joined by “and”; a condition that tells them apart may be missing. Equal values may be shown once. Records with an inconclusive call do not appear. Activity calls are given as the source filed them. The calls were made as follows: active = hit-call score of the fitted dose curve at least 0.9, where 1 is the maximum; inconclusive = response in the unintended direction; inactive = score below 0.9.

As a reminder, the AC50 is the midpoint of the concentration-response curve, whichever way the signal moves.

Sequence of human Constitutive Androstane Receptor (CAR), NR1I3 (gene 9970) (Q14994 whole entry, looked up): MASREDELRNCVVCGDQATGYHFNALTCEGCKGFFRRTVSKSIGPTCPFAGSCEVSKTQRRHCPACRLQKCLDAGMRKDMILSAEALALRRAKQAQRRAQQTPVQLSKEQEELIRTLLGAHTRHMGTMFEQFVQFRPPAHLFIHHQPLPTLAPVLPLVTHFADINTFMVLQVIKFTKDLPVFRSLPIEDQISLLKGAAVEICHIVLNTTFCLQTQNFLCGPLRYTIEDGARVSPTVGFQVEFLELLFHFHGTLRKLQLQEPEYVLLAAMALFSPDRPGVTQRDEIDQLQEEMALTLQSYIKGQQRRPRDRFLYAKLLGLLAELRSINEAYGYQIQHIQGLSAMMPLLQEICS

The assay has as its target human Constitutive Androstane Receptor (CAR), NR1I3 (gene 9970) (UniProt Q14994). Briefly: NVS_NR_hCAR_Antagonist: NovaScreen (NVS) Nuclear Receptor Binding Assay for human Constitutive Androstane Receptor Antagonism (CAR) (AID 2283344). The method, then: NVS_NR_hCAR_Antagonist is a biochemical, single-readout assay that uses extracted gene-proteins in a cell-free assay. Measurements were taken 1 hour after chemical dosing in a 384-well plate.NVS_NR_hCAR_Antagonist is one of one assay component(s) measured or calculated from the NVS_NR_hCAR_Antagonist assay. It is designed to make measurements of fluorescent resonance energy transfer, a form of binding reporter, as detected with fluorescent resonance energy transfer signals by Time-Resolved Fluorescence Resonance Energy Transfer (TR-FRET) technology.Data from the assay component NVS_NR_hCAR_Antagonist was analyzed into 1 assay endpoint. This assay endpoint, NVS_NR_hCAR_Antagonist, was analyzed in the positive analysis fitting direction relative to DMSO as the negative control and baseline of activity. Using a type of binding reporter, loss-of-signal activity can be used to understand changes in the binding as they relate to the gene NR1I3. Furthermore, this assay endpoint can be referred to as a primary readout, because the performed assay has only produced 1 assay endpoint. To generalize the intended target to other relatable targets, this assay endpoint is annotated to the nuclear receptor intended target family, where the subfamily is non-steroidal.
Binding assays used specific radioligands (tritiated, iodinated) with non-radioactive competitive displacement ligands in agonist or antagonist protocols (as indicated) and various reference compounds and inhibitors to titrate specific binding to receptors and transporters. Most enzyme assays (CYPs, kinases, phosphatases, proteases, HDACs) used recombinant protein and specific substrates (fluorescence mostly, some colorimetric and radioactive) and inhibitors, followed by a biochemical separation of substrate and product. All assays for the biochemical HTS were initially run in duplicate at a single concentration (10 uM for CYP450 assays and 25 uM for all others). […] Each assay was run with positive and negative controls, and concurrent controls on every plate. The follow-up (secondary) screen tested active chemical-pairs in concentration series, as well as a few additional assays not tested in the primary screen, some selected negative inactives, and several cases re-run in the concentration series for confirmatory purposes.
Turning to `C#CCOS(=O)OC1CCCCC1Oc1ccc(C(C)(C)C)cc1` (stereo not drawn), the compound was classed as inactive.
As to `CNC(=O)ON=CC(C)(C)SC`, the result was inactive.
With `Cc1ccc(-c2c(Cl)nc(C#N)n2S(=O)(=O)N(C)C)cc1`, the outcome was inactive.
Still for that read-out and setting: the result for `COC(=O)c1ccccc1C(=O)OC` reads “inactive”.
For the compound `CCOC(=O)CC(SP(=S)(OC)OC)C(=O)OCC` (stereo not drawn), the AC50 was 18.6 µM (active).
Regarding `COc1nc(C)nc(NC(=O)NS(=O)(=O)c2ccccc2CCC(F)(F)F)n1`, the compound was classed as inactive.
As for `CCCC1COC(Cn2cncn2)(c2ccc(Cl)cc2Cl)O1` (stereo not drawn), the half-maximal activity concentration (AC50) is 11.8 µM (active) and 25 µM (active).
`COP(N)(=O)SC` (stereo not drawn): the result was inactive.
Same read-out and setting: in the case of `CNC(=S)S` it was “inactive”; in that of `N#Cc1cc(Br)c(O)c(Br)c1`, “inactive”; in that of `CO/C=C(/C(=O)OC)c1ccccc1Oc1cc(Oc2ccccc2C#N)ncn1`, “inactive”.
The same measure, in the same setting: in the case of `COc1ccc(C(c2ccc(OC)cc2)C(Cl)(Cl)Cl)cc1` it was “inactive”; in that of `CS/C(C)=N/OC(=O)N(C)SN(C)C(=O)O/N=C(\C)SC`, “inactive”; in that of `COC(=O)N(OC)c1ccccc1COc1ccn(-c2ccc(Cl)cc2)n1`, “inactive”.
The same measure, in the same setting: in the case of `CCCCC(CC)COC(=O)c1ccccc1C(=O)OCC(CC)CCCC` (stereo not drawn) it was “inactive”; in that of `CCNc1nc(Cl)nc(NCC)n1`, “inactive”; in that of `CCON=C(CC)C1=C(O)CC(c2c(C)cc(C)cc2C)CC1=O` (stereo not drawn), “inactive”.
On to `CCCCOC(=O)c1ccccc1C(=O)OCCCC`, for which the result was inactive.
Same read-out and setting: in the case of `CON(C)C(=O)Nc1ccc(Cl)c(Cl)c1` it was “inactive”.
Consider `CCCN(CCC)c1c([N+](=O)[O-])cc(S(N)(=O)=O)cc1[N+](=O)[O-]`, for which the AC50 is 526 nM (active) and 6.79 µM (active).
As to `O=C(O)COc1nc(Cl)c(Cl)cc1Cl`, the compound was called inactive.
Turning to `OC(c1ccc(Cl)cc1)(c1cncnc1)c1ccccc1Cl` (stereo not drawn), the AC50 was 25 µM (active).
As for `CCOP(=S)(OCC)SCn1c(=O)oc2cc(Cl)ccc21`, the compound was classed as inactive.

For the origin of these results see PubChem BioAssay (EPA / NIEHS).
